Data reported in PMC5540273 (PLoS ONE, 2017).

How the values were obtained:
Conditions in all cases: concentration: 1 μM, replicates: in singlicate; n = 1
[1] = test system: EPHA7
[2] = test system: EPHA8
[3] = test system: EPHB1
[4] = test system: EPHB2
[5] = test system: EPHB3
[6] = test system: EPHB4
[7] = test system: EPHB6
[8] = test system: ERBB2
[9] = test system: ERBB3
[10] = test system: ERBB4
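Note: KINOMEscan kinase panel screen.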

| SMILES | %Inh [1] [%] | %Inh [2] [%] | %Inh [3] [%] | %Inh [4] [%] | %Inh [5] [%] | %Inh [6] [%] | %Inh [7] [%] | %Inh [8] [%] | %Inh [9] [%] | %Inh [10] [%] |
| --- | --- | --- | --- | --- | --- | --- | --- | --- | --- | --- |
| O=C(Nc1c(F)cccc1F)c1cc(C(=O)c2ccccc2F)c[nH]1 [GSK1326180] | 0 | 0 | 4 | 0 | 6 | 0 | 0 | 35 | 20 | 0 |
| Nc1ncc(-c2cn[nH]c2)c2scc(-c3ccc4c(c3)CCN4C(=O)Cc3ccccc3)c12 [GSK2593067] | 0 | 14 | 5 | 0 | 0 | 0 | 97.6 | 0 | 0 | 0 |
| N#CC1(c2cccc(C(=O)Nc3cccc(Oc4ccc5nc(NC(=O)C6CC6)sc5n4)c3)c2)CC1 | 0 | 98.9 | 95.8 | 100 | 50 | 95.9 | 99.5 | 22 | 0 | 0 |
| COc1cccc(C2=C(Nc3cccc(O)c3)C(=O)NC2=O)c1 [SB-390771] | 10 | 18 | 11 | 16 | 31 | 16 | 49 | 23 | 0 | 2 |
| Cl.N#CCc1ccc(Nc2nccc(Nc3ccc(Oc4ccccc4)cc3)n2)cc1 [GW639905] | 0 | 0 | 0 | 6 | 0 | 0 | 46 | 23 | 96.3 | 53 |
| Cc1ccccc1CC(=O)N1CCc2cc(-c3cn(C)c4ncnc(N)c34)ccc21 [GSK2603346] | 0 | 5 | 8 | 0 | 0 | 0 | 53 | 8 | 0 | 32 |
| N#Cc1cnc2cc(-c3cnc(CNCCN4CCOCC4)s3)ccc2c1Nc1ccc(Oc2ccccc2)cc1 [GW664114] | 0 | 25 | 0 | 7 | 10 | 10 | 21 | 79 | 100 | 100 |
| COc1ccc(C2=C(Nc3cccc(O)c3)C(=O)NC2=O)cc1 [SB-390766] | 4 | 11 | 9 | 87 | 5 | 0 | 10 | 11 | 0 | 12 |
| CC(C)c1nc(-c2ccc(F)c(NS(=O)(=O)c3c(F)cccc3F)c2)c(-c2ccnc(Nc3ccc(N4CCOCC4)nc3)n2)s1 [GSK1804250] | 12 | 70 | 21 | 0 | 24 | 12 | 97.3 | 95.8 | 98.8 | 78 |
| CC(C)c1nc(-c2cccc(NS(=O)(=O)c3c(F)cccc3F)c2)c(-c2ccnc(Nc3ccc(N4CCOCC4)nc3)n2)s1.Cl [GSK1723980] | 0 | 93 | 24 | 0 | 0 | 0 | 97.4 | 86 | 97.8 | 95 |
| CNc1nccc(-c2ccc3c(N)n[nH]c3c2)n1 [GSK2206003] | 9 | 18 | 5 | 0 | 5 | 2 | 11 | 50 | 8 | 31 |
| Cc1cccc(Nc2nc(NCCN)ncc2C(N)=O)c1 [GSK1292139] | 52 | 58 | 1 | 0 | 0 | 0 | 50 | 4 | 0 | 10 |
| Cc1ccc(NC(=O)c2cccc(N3CCCCC3)c2)cc1-c1ccc(C(=O)NCC2CC2)cc1 [GSK1917008] | 24 | 41 | 30 | 0 | 27 | 31 | 21 | 0 | 0 | 2 |
| O=C(Nc1n[nH]c2nc(-c3ccccc3O)ccc12)C1CC1 [SB-711880] | 58 | 37 | 0 | 0 | 0 | 0 | 53 | 0 | 0 | 0 |
| COc1cc(Nc2nccc(N3CCC(NS(=O)(=O)c4ccc(NC(C)=O)cc4)CC3)n2)cc(OC)c1OC [GSK1379825] | 0 | 11 | 6 | 30 | 55 | 38 | 96.8 | 18 | 38 | 20 |
| CSc1ccc(NC2=C(c3ccc(Cl)cc3)C(=O)NC2=O)cc1 [SB-317658] | 0 | 5 | 0 | 6 | 21 | 11 | 0 | 0 | 0 | 0 |

| SMILES | %Inh [1] [%] | %Inh [2] [%] | %Inh [3] [%] | %Inh [4] [%] | %Inh [5] [%] | %Inh [6] [%] | %Inh [7] [%] | %Inh [8] [%] | %Inh [9] [%] | %Inh [10] [%] |
| --- | --- | --- | --- | --- | --- | --- | --- | --- | --- | --- |
| COC(=O)Nc1nc2cc(Oc3ccc(NC(=O)Nc4cccc(SC)c4)cc3)ccc2[nH]1.Cl [GW697999] | 54 | 96.8 | 61 | 70 | 19 | 70 | 80 | 32 | 14 | 35 |
| Cc1cc(-c2ccnc(Nc3cccc(C#N)c3)n2)cc(C)c1O [GSK1440913] | 18 | 21 | 18 | 19 | 18 | 16 | 90.3 | 27 | 7 | 0 |
| Cc1nn2c(=O)cc(N3CCO[C@H](C)C3)nc2n1Cc1cccc(Cl)c1Cl [GSK2373693] | 0 | 2 | 3 | 66 | 0 | 5 | 3 | 0 | 0 | 0 |
| Nc1cccc(-c2ccc3c(N)n[nH]c3c2)c1 [GSK2193613] | 9 | 29 | 9 | 0 | 13 | 14 | 14 | 0 | 0 | 0 |
| COc1ccc(NC(=O)c2ccoc2)cc1-c1ccc(C(=O)NCC2CC2)cc1 [GW810437] | 0 | 1 | 4 | 0 | 0 | 0 | 24 | 15 | 12 | 7 |
| CC(C)NCC(Cc1ccccc1)NC(=O)c1cc(Br)c(-c2ccnc3[nH]ccc23)s1.Cl.Cl (centres unmarked) [GSK1383281] | 0 | 0 | 16 | 0 | 2 | 2 | 6 | 16 | 0 | 10 |
| COC(=O)Nc1nc2ccc(Oc3ccc(NC(=O)Nc4cc(C(F)(F)F)ccc4F)cc3)cc2[nH]1.Cl [GW654607] | 89 | 99.6 | 81 | 80 | 40 | 58 | 92.4 | 6 | 0 | 6 |
| CN(C)CCOc1ccc(-c2cc(-c3ccc(Cl)c(O)c3)c(-c3ccncc3)[nH]2)cc1.Cl.Cl [SB-684387] | 2 | 4 | 10 | 15 | 15 | 23 | 34 | 32 | 23 | 32 |
| COc1cccc(-c2nc(-c3ccccc3)[nH]c2-c2ccncc2)c1 [SB-610250] | 9 | 25 | 16 | 0 | 24 | 0 | 22 | 31 | 20 | 0 |
| Cc1cc(-c2c(-c3ccc(F)cc3)ncn2CCCN2CCOCC2)nc(N)n1 [SB-222517] | 0 | 0 | 0 | 12 | 29 | 10 | 0 | 0 | 0 | 0 |
| O=C(O)C(F)(F)F.O=c1[nH]ccc2nc(N[C@@H]3CCNC3)nc(Nc3cc(Cl)cc(Cl)c3)c12 [GSK2188764] | 1 | 5 | 28 | 1 | 4 | 6 | 17 | 4 | 0 | 0 |
| COc1cccc2c(-c3ccncc3)c(-c3ccc(F)cc3)nn12 [GW468513] | 0 | 3 | 6 | 0 | 38 | 13 | 37 | 50 | 21 | 68 |
| COc1cc(Nc2ccnc3cc(-c4ccncc4)ccc23)cc(OC)c1OC.Cl [GW494610] | 0 | 99.2 | 74 | 57 | 0 | 50 | 98 | 49 | 50 | 5 |
| O=C(Nc1n[nH]c2cc(-c3cccs3)ccc12)C1CC1 [SB-731284] | 0 | 0 | 0 | 0 | 0 | 0 | 55 | 12 | 0 | 0 |
| CCOc1nccc(-c2c(-c3ccc(F)cc3)ncn2C2CCNCC2)n1 [SB-249175] | 0 | 0 | 0 | 11 | 0 | 0 | 14 | 5 | 36 | 30 |
| CS(=O)(=O)c1cccc(CNc2nc(Nc3ccc4c(c3)CCC(=O)N4)ncc2C(F)(F)F)c1 | 0 | 0 | 0 | 0 | 0 | 0 | 21 | 45 | 0 | 3 |
